From PubChem BioAssay AID651820 (National Center for Advancing Translational Sciences (NCATS), 2012)
Hit rate of the full screen: of about 340,000 compounds, about 12,000 (3.5%) were called active. Another 18% or so got no clear call; they are omitted. Calls follow the shape of the dose curve; as a rule, active = well fitted inhibition curve with a large enough effect; inconclusive = small, poorly fitted or top-dose-only effect, or another doubt; inactive = no such curve, though single readings can be large or run the other way. Many of the other results were omitted from the sample, so actives are more common in it than they were.

Experiment: qHTS Assay for Inhibitors of Hepatitis C Virus (HCV)
Settings: Huh7.5.1 HCVcc-Cre infection, luciferase reporter, 44 h; series mostly up to 41.8 µM; activity change, negative = inhibition: at the top concentration
How it was run: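 Compounds are dispensed onto cells plated 4 h earlier at 1,000 per well, with HCVcc-Cre virus (about 0.5 moi) added next. Following 44 h of culture, luminescent signal is measured for 15 sec after 15 min with substrate at room temperature.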
% is scaled to controls: 0 for no effect and ±100 for the full control effect; potency is read from the fitted curve at half-maximal effect.

Q: With `CCOC(=O)c1cc(-c2ccccc2C)n(Cc2cc(C)no2)n1` as the compound, how does the “activity change, negative = inhibition” value read?
A: Its value is -15.8% (inactive).

Q: With `CCCCCCSc1ccc([C@@H]2[C@@H]3C(=O)N(CC)C(=O)[C@@H]3[C@]3(C(=O)OC)CCCCN23)cc1OC` as the compound, how does the “activity change, negative = inhibition” value read?
A: Its value is 5.98% (inactive).

Q: For `CC(C)CC(N=C1NC(C)(C)Cc2ccccc21)C(=O)O` (centres undefined), which “activity change, negative = inhibition” value is on record?
A: The value was 11% (inactive).

Q: With `COc1ccccc1OCc1ccc(C(=O)NC(C)c2ccccc2)o1` (centres undefined) as the compound, how does the Potency read?
A: Its Potency is 7.08 µM (active).

Q: For `Cc1cc(C)c(C)c(S(=O)(=O)N2CCN(C(=O)c3ccc4c(=O)n5c(nc4c3)CCC5)CC2)c1C`, which “activity change, negative = inhibition” value is on record?
A: Its value is -7.77% (inactive).

Q: For `CC(Sc1ccccc1F)C(=O)Nc1cccc(S(=O)(=O)N2CCOCC2)c1` (centres undefined), which “activity change, negative = inhibition” value is on record?
A: Its value is -2.13% (inactive).

Q: For `COc1cccc(CNC(=O)COC(=O)CN2C(=O)NC3(CCCCC3C)C2=O)c1` (centres undefined), which “activity change, negative = inhibition” value is on record?
A: Its value is -8.27% (inactive).

Q: With `CC(OC(=O)CNC(=O)c1ccc(Cl)c([N+](=O)[O-])c1)C(=O)NCc1ccco1` (centres undefined) as the compound, how does the activity change, negative = inhibition read?
A: Its activity change, negative = inhibition is -1.08% [at 8.37 µM] (inactive).

Q: Which “activity change, negative = inhibition” value does the source give for `COc1ccc(C(=O)COC(=O)CN2C(=O)C3CC=CCC3C2=O)c(OC)c1` (centres undefined) here?
A: The value was 1.76% (inactive).

Q: With `COc1ccc(Cl)cc1C=CC=NNC(=O)c1ccncc1` as the compound, how does the “activity change, negative = inhibition” value read?
A: Its value is -12.9% (inactive).

Q: Which “activity change, negative = inhibition” value does the source give for `Cc1cc(NC(=O)CSC2=NS(=O)(=O)c3cc(Cl)ccc3N2)no1` here?
A: The value was 1.9% (inactive).

Q: With `CC[C@@H]1CCCCc2ccccc2[C@@H](C(=O)C[C@H](O)CC(C)=O)OC1=O` as the compound, how does the “activity change, negative = inhibition” value read?
A: The value was 14.1% (inactive).

Q: For `CC1CCN(c2c(NCc3ccc(C(=O)NCc4ccccc4)cc3)c(=O)c2=O)CC1`, which “activity change, negative = inhibition” value is on record?
A: The value was -9.89% (inactive).

Q: With `CCCCNC1(C#N)CCN(Cc2ccccc2)CC1` as the compound, how does the “activity change, negative = inhibition” value read?
A: Its value is 12.6% (inactive).

Q: Which “activity change, negative = inhibition” value does the source give for `CSCCC(NC(=O)COc1ccccc1)C(=O)N(C)CC(=O)Nc1ccc(C)cc1` (centres undefined) here?
A: The value was -7.96% (inactive).

Q: For `Cc1ccc2nc(-c3ccncc3)cc(C(=O)Nc3ccncc3)c2c1`, which Potency is on record?
A: Its Potency is “inactive”.

Q: Which “activity change, negative = inhibition” value does the source give for `OCC1(Cc2ccccc2)CCN(Cc2cc3ccccc3o2)CC1` here?
A: Its value is 1.23% (inactive).

Q: For `CCc1ccc2oc(-c3ccc(N)cc3)nc2c1`, which Potency is on record?
A: The Potency was 12.6 µM (active).

Q: With `CCCCC/C=C/C1=CC(=O)C[C@H](c2ccc(Cl)cc2)C1` as the compound, how does the “activity change, negative = inhibition” value read?
A: The value was -4.66% (inactive).

Q: For `COc1ccc(CNC(=O)C2(CC3CC(c4ccccc4)=NO3)CCN(C(=O)c3cccc(O)c3)CC2)cc1` (centres undefined), which activity change, negative = inhibition is on record?
A: Its activity change, negative = inhibition is -11.6% [at 8.37 µM] (inactive).

Q: With `Cc1ccccc1Nc1nc(N)nc(COC(=O)CCC(=O)c2ccc(F)cc2)n1` as the compound, how does the “activity change, negative = inhibition” value read?
A: The value was 9.47% (inactive).

Q: With `COc1ccc2nc(Nc3nc(-c4ccncc4)cs3)sc2c1` as the compound, how does the “activity change, negative = inhibition” value read?
A: The value was -22% (inactive).

Q: With `O=C(c1ccc2c(c1)N(Cc1ccc(F)cc1)C(=O)CS2)N1CCOCC1` as the compound, how does the “activity change, negative = inhibition” value read?
A: The value was 14.1% (inactive).

Q: With `CCc1cccc(NC(=O)C2CCCN(S(=O)(=O)c3ccc4[nH]c(=O)ccc4c3)C2)c1` (centres undefined) as the compound, how does the “activity change, negative = inhibition” value read?
A: The value was -6.12% (inactive).

Q: With `CCC(C)c1ccc(NC(=O)COC(=O)C2CCCC2)cc1` (centres undefined) as the compound, how does the “activity change, negative = inhibition” value read?
A: The value was 24.4% (inactive).

Q: For `O=C(OCC(=O)N1CCN(C(=O)c2ccco2)CC1)c1c(Cl)cccc1Cl`, which “activity change, negative = inhibition” value is on record?
A: Its value is 16.5% (inactive).

Q: For `Cc1cc2oc(=O)cc(CN3CCN(Cc4ccccc4)CC3)c2cc1C`, which “activity change, negative = inhibition” value is on record?
A: The value was -11.3% (inactive).

Q: Which “activity change, negative = inhibition” value does the source give for `O=C1c2ccccc2C(=O)N1CCCCCCN1C(=O)c2ccccc2C1=O` here?
A: Its value is 7.88% (inactive).

Q: Which “activity change, negative = inhibition” value does the source give for `CN(CC(=O)Nc1ccc(OC(F)(F)F)cc1)C(=O)C1CCC1` here?
A: The value was -16.3% (inactive).

Q: Which Potency does the source give for `Cc1nc(C)c(-c2csc(NCCc3ccccc3)n2)s1` here?
A: Its Potency is 2.82 µM (active).

Q: For `CN(C(=O)c1ccc(NC(=O)Cc2cccc(NC(=O)C3CCN(C(=O)c4ccccc4)CC3)c2)cc1)C1CC1`, which Potency is on record?
A: The Potency was 0.562 µM (active).

Q: For `CN(C(=O)COC(=O)Cc1ccccc1[N+](=O)[O-])C1CCS(=O)(=O)C1` (centres undefined), which “activity change, negative = inhibition” value is on record?
A: Its value is 13.9% (inactive).

Q: For `O=C(Cn1cnc2c(OCc3ccccc3)ncnc21)NCc1nc2ccccc2[nH]1`, which “activity change, negative = inhibition” value is on record?
A: The value was -17.2% (inactive).

Q: For `O=C(COC(=O)c1ccc(F)cc1)NCC1COc2ccccc2O1` (centres undefined), which “activity change, negative = inhibition” value is on record?
A: Its value is 7.78% (inactive).

Q: Which Potency does the source give for `Cc1ccc(-n2nc3c(=O)n(C(C)C(=O)NCc4ccc5c(c4)OCO5)nc(C)c3c2C)cc1` (centres undefined) here?
A: The Potency was 11.2 µM (active).

Q: For `COc1ccc2nc(Nc3nc4ccc(NC(C)=O)cc4s3)sc2c1`, which Potency is on record?
A: The Potency was 12.6 µM (active).

Q: With `COc1ccccc1/C=C/C1=NC(=C\N(C)C)/C(=O)O1` as the compound, how does the Potency read?
A: Its Potency is 11.2 µM (active).

Q: With `CN(CC(=O)Nc1ccc(C(N)=O)cc1)S(=O)(=O)c1ccc2c(c1)OCCO2` as the compound, how does the “activity change, negative = inhibition” value read?
A: Its value is -10.4% (inactive).

Q: With `Cc1cc(Br)ccc1NC(=O)CN(C)C(=O)CN1C(=O)NC2(CCCC2)C1=O` as the compound, how does the “activity change, negative = inhibition” value read?
A: Its value is -8.88% (inactive).

Q: With `CCCN(CC(=O)Nc1ccccc1C)C(=O)c1ccc(OCC(=O)N2CCOCC2)c(OCC)c1` as the compound, how does the “activity change, negative = inhibition” value read?
A: The value was -8.77% (inactive).

Q: With `CC(NC(=O)c1ccccc1)C(=O)OCC(=O)Nc1cccc(S(=O)(=O)N2CCCC2)c1` (centres undefined) as the compound, how does the “activity change, negative = inhibition” value read?
A: Its value is 11.6% (inactive).

Q: For `CCOC(=O)C1CCN(C(=O)c2cccc(S(=O)(=O)N(CC)c3ccccc3)c2)CC1`, which “activity change, negative = inhibition” value is on record?
A: The value was -1.31% (inactive).

Q: Which “activity change, negative = inhibition” value does the source give for `Cn1c(N)c(C(=O)COC(=O)c2cccc(S(=O)(=O)N3CCOCC3)c2)c(=O)n(C)c1=O` here?
A: Its value is 0.421% (inactive).

Q: For `Cc1ccc(/C=C/C(=O)OCC(=O)Nc2cccnc2Cl)cc1`, which “activity change, negative = inhibition” value is on record?
A: Its value is -7.92% (inactive).

Q: With `CCC(C)N(C(=O)CSc1ncnc2c1cnn2-c1ccccc1)C1CCS(=O)(=O)C1` (centres undefined) as the compound, how does the Potency read?
A: Its Potency is 14.1 µM (active).

Q: For `CC1(C)C/C(=N/Nc2ccc([N+](=O)[O-])cc2[N+](=O)[O-])C(C)(C)O1`, which “activity change, negative = inhibition” value is on record?
A: Its value is -10.5% (inactive).

Q: Which “activity change, negative = inhibition” value does the source give for `Cc1nnc(NC(=O)C(c2ccccc2)c2ccccc2)s1` here?
A: Its value is -1.93% (inactive).

Q: With `O=C(NCCCO)c1cc2c([nH]c3ccccc32)c(-c2ccc(F)cc2)n1` as the compound, how does the Potency read?
A: Its Potency is 14.1 µM (active).

Q: Which “activity change, negative = inhibition” value does the source give for `CC(OC(=O)c1c(F)cccc1F)C(=O)NCCC1=CCCCC1` (centres undefined) here?
A: The value was 4.45% (inactive).

Q: Which Potency does the source give for `CCn1c(/C=N/NC(=O)c2ccc(OC)cc2)nc2ccccc21` here?
A: The Potency was 17.8 µM (active).

Q: With `O=C(O)Cc1ccc(NC(=O)Nc2cccc3ccccc23)cc1` as the compound, how does the “activity change, negative = inhibition” value read?
A: Its value is 6.08% (inactive).

Q: Which “activity change, negative = inhibition” value does the source give for `O=C(Nc1ccc2c(c1)C(=O)OC2)Nc1cccc2ccccc12` here?
A: The value was 1.88% (inactive).

Q: For `CNC(=O)N1c2ccccc2C=Cc2ccccc21`, which “activity change, negative = inhibition” value is on record?
A: Its value is 2.06% (inactive).

Q: Which “activity change, negative = inhibition” value does the source give for `O=C(CNC(=O)c1ccccc1F)OCC(=O)c1c[nH]c2ccccc12` here?
A: Its value is 7.77% (inactive).

Q: For `CN(CC(=O)Nc1ccccc1Cl)C(=O)c1ccccc1SCC(=O)N1CCCC1`, which “activity change, negative = inhibition” value is on record?
A: The value was 8.76% (inactive).

Q: Which Potency does the source give for `O=C1c2ccccc2C2=Nc3ccccc3SC(c3ccccc3F)C12` (centres undefined) here?
A: Its Potency is 5.01 µM (active).

Q: With `O=C(NC1CCCCCC1)C1CCN(C(=O)c2ccc(Cl)cc2)CC1` as the compound, how does the “activity change, negative = inhibition” value read?
A: Its value is 6.16% (inactive).

Q: For `Cc1c(NC(=O)C(C)Oc2cccc(Cl)c2)c(=O)n(-c2ccccc2)n1C` (centres undefined), which “activity change, negative = inhibition” value is on record?
A: Its value is 7.65% (inactive).

Q: For `O=C(NCC1CCCO1)c1ccc2ccccc2n1` (centres undefined), which “activity change, negative = inhibition” value is on record?
A: Its value is -11.2% (inactive).

Q: Which Potency does the source give for `C=CCCC(=O)Nc1nc(C)c(-c2csc(Nc3ccc(Cl)cc3)n2)s1` here?
A: Its Potency is 11.2 µM (active).

Q: For `C=CCC[C@@H](Cc1ccc(F)cc1)C(=O)O[C@H](CNC(=O)[C@H](CC=C)CC(=O)N(CCO)Cc1ccccc1)c1ccccc1`, which Potency is on record?
A: Its Potency is 8.91 µM (active).

Q: With `Cc1ccc2nc(Nc3ccccc3O)nc(-c3ccccc3)c2c1` as the compound, how does the “activity change, negative = inhibition” value read?
A: Its value is 10.8% (inactive).

Q: For `Cc1cc(C)n(-c2nc(C(F)(F)F)nc3ccccc23)n1`, which “activity change, negative = inhibition” value is on record?
A: Its value is -1.56% (inactive).

Q: For `Cn1c(SCC(=O)Nc2ccc(N3CCOCC3)cc2)nnc1C(F)(F)F`, which “activity change, negative = inhibition” value is on record?
A: The value was -2.32% (inactive).
